# Results published in the OligoGym collection.
# Target: CRTAM
# Test: pooled miR-30 sensor sort-seq; sequence = guide strand
# Details: shRNA
# Further: reference of the scale not given here.
row,Sequence,sensor-assay potency score (higher = more potent)
1,TTGAATGTTGTACATTTTCCTT,-1.1
2,TTTGTGCTTACAGAGTCGCTGT,-0.405
3,TAGCTGCTCACACTGACCCTGA,-0.659
4,TTGATCTGTAACTTTCTAGTGT,0.218
5,TAGTATTACATTTCTTCCCATC,-0.999
6,TTTGTGATGTAGTTCATGCAAC,-0.216
7,TTAGCTGCTCACACTGACCCTG,-0.252
8,TTTTGCTTTCTGATAACTGAAG,-1.15
9,TTAAACTACAAGCTTTATGTGC,-0.391
10,TTTGCTTCTGAGTACAACTTTG,-0.892
11,TTTTCTTTCTTGCCAGTCCTAA,-0.265

# Target: CRX
# Test: as above
# Details: shRNA
row,Sequence,sensor-assay potency score (higher = more potent)
1,TTTGGTTTGACTTCTTCTTGGA,0.763
2,TGTAGGAATCTGAGATGCCCAG,-0.841
3,TAGGTGAATTTCCAGGTGCCCG,-1.41
4,TTGAACCAAACCTGAACCCTGG,-0.194
5,TTTCTCAGGAATGCCATCCCGG,-0.63
6,TTTGACTTCTTCTTGGAGCAAG,-0.501
7,TTGATCTTCAGAGCCACCTCCT,-0.746
8,TAGGTCATGGCATAGGGGGCGG,-1.09
9,TGATCCTTGTAGTCCAGAGGGT,-0.793
10,TAGCTCTGGCCTGATAGGGAGG,-0.851
11,TGTAAGCTGAACACCGAGCTGT,0.575
12,TTGTAGTCCAGAGGGTCCATGG,-1.32
13,TAGACGTCTGGGTACTGGGTCT,-0.0426
14,TTCAGAGCCACCTCCTCACGGG,-0.313
15,AATTCCAAGCTATCCACGGGGC,-0.328
16,TTGGTTTGACTTCTTCTTGGAG,-0.00294
17,ACTCTGATCCTTGTAGTCCAGA,-1.36
18,TGAACCAAACCTGAACCCTGGA,-0.615
19,TGAGAGAATCACTAGGACCTGT,-0.0623
20,TTCTGAAGCCTGGAGCTCGTGG,-0.966
21,AATAGGAGCTCGGAGACCCATA,-1.54
22,TTGTAGGTGAATTTCCAGGTGC,-0.434

# Target: CRYGS
# Test: as above
# Details: shRNA
row,Sequence,sensor-assay potency score (higher = more potent)
1,TTCGGTGGTTTCATACATCTGA,0.37
2,TGAAATTGCTCCATGATGGAAG,-0.169
3,TTTTTGTCTTCATAGAAAGTAA,-0.778
4,TCGGTGGTTTCATACATCTGAC,-1.43
5,TCGCAATCACAGTCATAGCGAC,-1.06
6,AAGATCTGAATCTTATACTGGC,0.642
7,TCGCATGTGAAATTGCTCCATG,-0.662
